Compounds without any hit were thinned out: in the full panel of roughly 83,000, 20% have a hit.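 How to read the values: 0–100, growth inhibition (40 = 60% inhibited); 0, no net growth; -100 to 0, cell death (-40 = 40% of starting cells died; -100 = all dead).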 Unmarked numbers belong to inactive results. The source made the active and inactive calls. Rule for the calls: active = growth percent below 10; inactive = the rest.

Here are results for three compounds from PubChem BioAssay (NCI).

Some test systems named below: 786-0 renal; MALME-3M melanoma; MDA-MB-231 breast; SF-268 CNS; SF-295 CNS; UACC-257 melanoma; U251 CNS; PC-3 prostate; UACC-62 melanoma; SK-MEL-2 melanoma; SN12C renal; UO-31 renal; TK-10 renal; ACHN renal; A498 renal; OVCAR-5 ovarian; OVCAR-3 ovarian; HS 578T breast; NCI/ADR-RES ovarian; BT-549 breast.
Holding throughout (test): NCI-60 one-dose screen, 48 h (100 = growth as untreated, 0 = no growth, -100 = all killed)
Holding throughout (conditions): 10 µM

As to `CC1(C)CC[C@]2(C(=O)O)CC[C@]3(C)C(=CCC4[C@@]5(C)C[C@@H](O)[C@@H]6OC(c7cccc(F)c7)OC[C@@]6(C)C5CC[C@]43C)C2C1` (stereo not given in full), the growth is 59.3% in the assay with 786-0 renal; 70% in the assay with MALME-3M melanoma; 60.7% in the assay with MDA-MB-231 breast; 55.6% in the assay with SF-268 CNS; 42.7% in the assay on SF-295 CNS; 67.8% with UACC-257 melanoma. For the same compound, the growth with U251 CNS is 11.6%; in the assay with PC-3 prostate, 32.1%; in the assay on UACC-62 melanoma, 49.7%; in the assay with SK-MEL-2 melanoma it was 51.1%; with SN12C renal, 28.2%; with UO-31 renal it was 34.2%. The growth was 32.4% in the assay with TK-10 renal; 17.6% with ACHN renal; 78.7% with A498 renal; 73.2% in the assay on OVCAR-5 ovarian; 37.9% with OVCAR-3 ovarian; 66.4% in the assay with HS 578T breast. Also, the growth in the assay with NCI/ADR-RES ovarian was 43.7%; in the assay on BT-549 breast it was 39%.
Take `C#C[C@]1(O)CC[C@H]2[C@@H]3CC=C4c5sc(Nc6ccc(N(C)C)cc6)nc5CC[C@]4(C)[C@H]3CC[C@@]21C`: the growth in the assay with 786-0 renal is -54.6% (active); in the assay with MALME-3M melanoma, -44.7% (active); in the assay on MDA-MB-231 breast, -10.7% (active); with SF-268 CNS, 11.7%; in the assay with SF-295 CNS, -58.7% (active); in the assay on UACC-257 melanoma, 45.9%. For the same compound, the growth was -75% (active) in the assay with U251 CNS; 5.44% (active) in the assay with PC-3 prostate; -2.23% (active) with UACC-62 melanoma; -33.1% (active) with SK-MEL-2 melanoma; 12.1% in the assay with SN12C renal; -45% (active) in the assay on UO-31 renal. Moreover, the growth was 42.3% with TK-10 renal; -4.47% (active) in the assay with ACHN renal; -42.4% (active) in the assay with A498 renal; 21.7% in the assay with OVCAR-5 ovarian; 2.6% (active) with OVCAR-3 ovarian; -7.74% (active) in the assay with HS 578T breast. Further, the growth was 9.68% (active) in the assay with NCI/ADR-RES ovarian and -58.8% (active) in the assay with BT-549 breast.
Turning to `O=C(c1ccc(Cl)cc1)C(c1c[nH]c2ccccc12)c1c[nH]c2ccccc12`, the growth with 786-0 renal is -87.6% (active); in the assay with MALME-3M melanoma, -91.5% (active); with MDA-MB-231 breast, 3.98% (active); in the assay with SF-268 CNS, 9.45% (active); in the assay with SF-295 CNS it was 14.5%; in the assay on UACC-257 melanoma it was -39.8% (active). Besides, the growth with U251 CNS is -89.1% (active); with PC-3 prostate it was -33.2% (active); with UACC-62 melanoma, -53.4% (active); with SK-MEL-2 melanoma it was -66.5% (active); with SN12C renal, -59.7% (active); in the assay on UO-31 renal, -94.6% (active). Further, the growth with TK-10 renal was -62.2% (active); in the assay with ACHN renal, -99.9% (active); in the assay on A498 renal, 58.9%; in the assay with OVCAR-5 ovarian, -60.7% (active); in the assay on OVCAR-3 ovarian, -84% (active); in the assay with HS 578T breast it was 27.2%. In addition, the growth is 11% in the assay with NCI/ADR-RES ovarian and -38.2% (active) in the assay with BT-549 breast.
